# Screening data: PubChem BioAssay, National Center for Advancing Translational Sciences (NCATS)
# This is a sample that favours compounds with a hit; in the whole collection about 19% have one here.
# RORg inh = qHTS for inhibitors of ROR gamma transcriptional activity; actives 5.4% (n = 310,000); Nuclear receptor ROR-gamma (Mus musculus), P51450; Drosophila S2 Gal4-RORgamma UAS-luciferase reporter, 20 h; Potency, µM (highest dose often 53.6 µM), for inactives: at the highest dose activity change, negative = inhibition, usual class: inhibitors; further: nearly all actives have a fitted effect of over 60% in size
#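 Drosophila S2 cells stably expressing Gal4-DBD/mouse RORγ fusion under metallothionein promoter plus UAS-luciferase; compound 1 h, then 700 uM CuSO4 induction for 20 h at ambient temperature; inhibition read as reduced luminescence.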
# TDP1 cell CPT = qHTS for Inhibitors of human tyrosyl-DNA phosphodiesterase 1 (TDP1): qHTS in cells in presence of CPT; chicken DT40 Tdp1-/-;hTDP1 cells + 20 nM CPT, ATP luminescence, 48 h; Potency, µM (titrated, usually from 46.2 µM), without a hit: at the top dose activity change, negative = growth inhibition, usual class: inhibitors; actives 12% (n = 420,000); AID 686979, 2013; further: nearly all actives have a fitted effect of over 55% in size
#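 Cell growth measured by CellTiter-Glo luminescence after a minimum 48 h, 37 C compound exposure with 20 nM CPT in Tdp1-knockout DT40 cells stably expressing hTDP1, seeded 400/well; qHTS titration format.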
# TDP1 block = qHTS Assay for Inhibitors of Tyrosyl-DNA Phosphodiesterase (TDP1). Potency, µM (top dose mostly 130 µM), for the others: top-dose activity change, negative = inhibition, hits mostly inhibitors. recombinant TDP1, AlphaScreen DNA substrate cleavage. actives 0.28% (n = 350,000). AID 485290, 2010; further: nearly all actives have a fitted effect of over 40% in size
# Target sequence (Q9NUW8 whole entry, looked up): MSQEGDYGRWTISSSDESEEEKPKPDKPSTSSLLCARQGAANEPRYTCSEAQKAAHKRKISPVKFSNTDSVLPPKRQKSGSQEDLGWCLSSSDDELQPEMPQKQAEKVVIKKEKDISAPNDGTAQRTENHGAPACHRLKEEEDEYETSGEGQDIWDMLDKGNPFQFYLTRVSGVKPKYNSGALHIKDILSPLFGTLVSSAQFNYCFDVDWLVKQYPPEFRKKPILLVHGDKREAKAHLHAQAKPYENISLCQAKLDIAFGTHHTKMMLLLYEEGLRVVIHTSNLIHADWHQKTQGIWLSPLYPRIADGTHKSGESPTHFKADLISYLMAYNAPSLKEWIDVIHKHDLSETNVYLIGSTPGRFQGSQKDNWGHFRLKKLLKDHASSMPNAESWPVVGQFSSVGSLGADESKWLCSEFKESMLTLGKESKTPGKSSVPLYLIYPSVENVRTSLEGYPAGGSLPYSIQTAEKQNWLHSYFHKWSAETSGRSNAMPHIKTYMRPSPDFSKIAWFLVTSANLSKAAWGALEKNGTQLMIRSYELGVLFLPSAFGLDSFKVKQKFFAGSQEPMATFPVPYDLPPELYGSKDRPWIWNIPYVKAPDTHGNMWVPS
#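 Signal: AlphaScreen proximity between streptavidin donor and anti-FITC acceptor beads on intact substrate. Reaction: Tdp1 1 nM, substrate 15 nM final, 5 min RT after 15 min compound preincubation.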
# Gal4-VP16 FLuc = VP16 counterscreen qHTS for inhibitors of ROR gamma transcriptional activity; AID 2546, 2010; Drosophila S2 Gal4-VP16 UAS-luciferase, luminescence, 20 h; Potency, µM (series often up to 53.6 µM), for inactives: at the top dose activity, negative = inhibition, hits mostly inhibitors; actives 3.5% (n = 310,000);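 further: Gal4-VP16 expression switched on by copper sulfate through the metallothionein promoter; nearly all actives have a fitted effect of over 50% in size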
# TDP1 cell noCPT = qHTS for Inhibitors of human tyrosyl-DNA phosphodiesterase 1 (TDP1): qHTS in cells in absence of CPT | DT40 Tdp1-/- hTDP1 cells, no CPT, ATP luminescence, 48 h | Potency, µM (top dose mostly 46.2 µM), inactives show at the top dose activity change, negative = growth inhibition, usual class: inhibitors | actives 15% (n = 420,000); further: nearly all actives have a fitted effect of over 55% in size
#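 Chicken DT40 Tdp1-/- cells stably complemented with human TDP1 were seeded at 400 cells/well with DMSO in place of 20 nM camptothecin. After compound pinning, cells grew at least 48 hr at 37 °C; viability read by CellTiter-Glo luminescence.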
# * marks the source's active call; other numbers are inactive results; u = inconclusive; x = no result given; [ ] = another dose, or the depositor's remark. The call rests on the fitted dose curve; in most records, active means well fitted curve in the direction sought with a large enough effect; inconclusive means small, poorly fitted or top-dose-only effect, or another doubt; inactive means no such curve, though single readings can be large; an effect the other way counts as inactive or inconclusive. On the % scale 0 is the no-effect control and ±100 the full control effect; potency means the concentration at half of the fitted maximal effect.
SMILES,RORg inh,TDP1 cell CPT,TDP1 block,Gal4-VP16 FLuc,TDP1 cell noCPT
Nc1nnc(SCC(=O)OCC(=O)NC2CCCCC2)s1,-16%,-10%,0%,-13%,-4%
CCC(C)[C@H](NC(=O)N1CCCC1)C(=O)OC (some centres not stated),12%,-9%,8%,-11%,-7%
COc1ccc(CCNC(=O)c2ccc(Cn3c(=O)c4ccccc4n(Cc4cccc(C)c4)c3=O)cc2)cc1OC,x,u,5%,x,u
Cc1noc(NC(=O)c2ccc(Cl)c(Cl)c2)c1Cl,u,-29%,-4%,18µM*,u
COC(=O)c1ccc(C(NC(=O)OCc2ccccc2)/C(F)=C/[C@@H](C)C(=O)NCc2ccc(-c3ccccc3)cc2)cc1 (some centres not stated),42%,16µM*,3%,-20%,u
S=c1[nH]nc(CCc2ccccc2)n1-c1ccccc1,5.6µM*,-1%,8%,11µM*,-12%
O=C(Cc1ccccc1)N1CCN(c2ccccc2F)CC1,5%,0%,2%,3%,-5%
COc1ccc(-n2ccc3ccccc32)cc1,35%,-15%,x,3%,-23%
CCc1ccc(S(=O)(=O)Nc2ccc(-c3ccc(N4CCCCCC4)nn3)cc2)cc1,x,-11%,-1%,x,-7%
C=Cc1ccc(Cn2nc(-c3ccc(C)c(S(=O)(=O)N(CC)CC)c3)ccc2=O)cc1,x,16µM*,-1%,x,u
CCOC(=O)c1c(-c2ccc(C)s2)csc1N,26%,u,5%,u,u
Cc1ccc(Cn2c(C)c(CNC(C)c3ccccc3)c(C(=O)O)c2C)cc1 (configuration not stated),x,u,0%,x,26µM*
CCn1nc(C)c(/C=C2\CCCC3=C2OC(N)=C(C#N)C3c2c(C)nn(CC)c2C)c1C (configuration not stated),40%,x,3%,-25%,x
O=c1ccn(-c2cccc(C(F)(F)F)c2)nc1-c1ccn(-c2cccc(Cl)c2)n1,u,u,6%,-5%,u
Cc1cc(C)cc(NC(=O)C(=O)NCC2CCCN2S(=O)(=O)c2cccs2)c1 (configuration not stated),x,7.3µM*,x,x,10µM*
O=C(Nc1ccncc1)OCc1ccccc1,3%[1.91 µM],u,x,-12%,21µM*
CC(C)C[C@H](NC(=O)[C@@H]1Cc2c([nH]c3ccccc23)C2c3ccccc3C(=O)N21)C(=O)NCC1CCCO1 (some centres not stated),27%,16µM*,x,8%,u
COc1ccc(NC(=O)CN(C)C(=O)c2cccc(-n3cccc3)c2)cc1,x,-29%,2.5µM*,x,-28%
O=C(NCc1ccco1)C1CCN(Cc2ccc(F)cc2)CC1,4%,-17%,0%,0%,u
Cc1cc(C(=O)OC(C(=O)Nc2ccc(C)c(Cl)c2)c2ccccc2)c(C)o1 (configuration not stated),-3%,23µM*,-1%,-21%,29µM*
Cc1ccc(C)c(Cn2c(O)c(N=NC(=S)Nc3ccccc3F)c3ccccc32)c1,-42%,5.2µM*,7%,u,2.9µM*
COc1ccc(N2CC(NC(=O)c3ccc(S(=O)(=O)N4CCCC4)cc3)CC2=O)cc1 (configuration not stated),x,-17%,3%,x,7%
Cc1ccc(S(=O)(=O)CC(=O)Nc2nc(-c3ccccc3)cs2)cc1,5%,-18%,8%,1%,21µM*
COc1ccc(NC(=O)CN(C)C(=O)c2cccc(S(=O)(=O)N3CCN(Cc4ccccc4)CC3)c2)cc1,0%,18µM*,6%,-3%,12µM*
CCN(CC)S(=O)(=O)c1ccc(N=NC2=C(O)CCCC2=O)cc1,3%,1%,0%,13%,7%
SMILES,RORg inh,TDP1 cell CPT,TDP1 block,Gal4-VP16 FLuc,TDP1 cell noCPT
COCCNc1nc2cc(-c3cccc(C(F)(F)F)c3)sc2c(=O)n1C,x,u,x,x,-22%
COCCNC(=O)c1cn(C(C)c2ccccc2F)nn1 (configuration not stated),4%,6%,x,-13%,2%
COCc1cc(=O)[nH]c(SCCS(=O)(=O)c2ccc(C)cc2)n1,8%,25%,6%,-4%,-7%
Cc1cc(-n2c(C)cc(C(=O)CSc3nnc4sc5ccccc5n34)c2C)no1,35%[10 µM],16µM*,2%,1%,u
CCOC(=O)Cc1csc(NC(=O)c2cc3c(s2)CCCC3)n1,-42%,u,3%,-24%,u
Cc1cccc(C)c1NC(=O)CN1N=NC2C(=O)N(c3cccc(Cl)c3)C(=O)C21 (configuration not stated),-5%[10 µM],-8%,6%,-15%,-2%
CN(C)S(=O)(=O)c1cccc(-c2nn(-c3ccccc3)cc2/C=C2\SC(=S)NC2=O)c1,13µM*,u,5%,u,u
O=C(Nc1cccc(F)c1)C1CCN(S(=O)(=O)c2ccc3[nH]c4c(c3c2)CCCCC4)CC1,x,u,11%,x,u
Cc1cc(NC(=O)CSCC(=O)N(c2ccc(F)cc2)C(C(=O)NC2CCCCC2)c2ccc(O)c(O)c2)no1 (configuration not stated),5%,u,-5%,-5%,16µM*
O=C(Nc1cccc(S(=O)(=O)N2CCCC2)c1)c1cccc(OC(F)F)c1,x,u,1%,x,u
Nc1ccc(C(=O)NN2C(=O)[C@H](Cl)C2c2ccc(Cl)cc2)cc1 (some centres not stated),x,3.7µM*,x,x,3.7µM*
COc1ccccc1/C=C/C=N/NC(=O)c1cccs1,7.9µM*,21µM*,6%,u,6.5µM*
COc1ccc(NS(=O)(=O)c2cccc(C(=O)N/N=C/c3ccccn3)c2)cc1,2%,7%,3%,11%,3%
CCOc1ccc(NC(=O)CSc2nnc(C)n2C2CC2)cc1S(=O)(=O)N1CCCC1,x,-16%,0%,x,3%
CCOc1ccc(CCN2C(=S)N([C@@H](CC(C)C)CN3CCCC3CN3C(=S)NC[C@@H]3CC(C)C)C[C@@H]2Cc2ccccc2)cc1 (some centres not stated),x,16µM*,x,x,18µM*
COc1cccc(-n2nnc3c(=O)n(Cc4c(F)cccc4Cl)cnc32)c1,-17%,-8%,3%,u,-16%
